# Assay outcomes: PubChem, National Center for Advancing Translational Sciences (NCATS)
# PLK1 PBD inh = blocks phosphopeptide binding to human PLK1 polo-box domain; 360,000 tested, 2.8% active; Plk1 PBD binding of FITC phosphopeptide, fluorescence polarization; Potency, µM, usual class: inhibitors; P53350; further: series mostly up to about 57 µM; nearly all actives have a fitted effect of over 65% in size
# Target sequence (P53350 whole entry, looked up, the tested form may be a part): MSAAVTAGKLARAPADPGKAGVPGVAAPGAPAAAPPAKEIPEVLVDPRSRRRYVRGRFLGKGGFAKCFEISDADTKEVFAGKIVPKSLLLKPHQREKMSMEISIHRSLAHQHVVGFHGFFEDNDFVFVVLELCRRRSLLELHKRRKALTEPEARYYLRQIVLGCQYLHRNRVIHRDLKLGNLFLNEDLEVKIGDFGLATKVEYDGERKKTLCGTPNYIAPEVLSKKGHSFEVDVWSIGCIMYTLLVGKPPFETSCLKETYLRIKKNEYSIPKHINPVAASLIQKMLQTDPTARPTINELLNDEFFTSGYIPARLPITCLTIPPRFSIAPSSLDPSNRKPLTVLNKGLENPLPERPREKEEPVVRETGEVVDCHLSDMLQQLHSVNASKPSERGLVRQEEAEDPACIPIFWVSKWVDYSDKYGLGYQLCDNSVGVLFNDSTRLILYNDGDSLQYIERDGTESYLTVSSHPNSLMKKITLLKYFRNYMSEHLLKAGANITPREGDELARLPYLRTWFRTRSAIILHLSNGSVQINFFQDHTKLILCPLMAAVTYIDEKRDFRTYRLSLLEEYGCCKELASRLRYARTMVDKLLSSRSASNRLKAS
# VDR inh = vitamin D3 receptor (human) inhibition; P11473; VDR-SRC2-3 peptide fluorescence polarization, 2 h; Potency, µM, usual class: inhibitors; 400,000 tested, 0.93% active; AID 504847
#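 Reagent solutions, kept cold and dark, are dispensed first; compounds are then pinned in at 23 nl, plates briefly spun, and incubated 2 h at ambient temperature. Inhibition of VDR–SRC2-3 peptide binding is read by fluorescence polarization.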
# 12-LOX inh = ALOX12 (human) lipoxygenase inhibition | purified 12hLO, xylenol orange hydroperoxide absorbance | 580,000 tested, 1.1% active | Potency, µM (doses to about 108 µM), most hits filed as inhibitors | P18054 | AID 1671190
#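 Hydroperoxide product was detected by ferrous iron/xylenol orange as the 573 to 405 nm absorbance ratio. Arachidonic acid at 40 uM (final) was turned over for 30 min at room temperature by 150 nM human 12hLO, pH 7.0 Hepes buffer, after 15 min compound preincubation.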
# Sfp PPTase inh = blocks B. subtilis Sfp PPTase activity. AID 1490. 310,000 tested, 3.5% active. Potency, µM, usual class: inhibitors. Biochemical Sfp PPTase activity, qHTS;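 further: the enzyme is Sfp with the accession as filed and its product quenches rhodamine fluorescence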
#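 After 15 min at room temperature with compound, 15 nM Sfp received 5 uM rhodamine-CoA plus 12.5 uM BHQ-2-ybbR (50 mM Hepes pH 7.6, 10 mM MgCl2). Rate came from the fluorescence difference over 30 min, ex 525/em 598 nm.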
# Hits are given with their value; 0 = inactive; ? = inconclusive; - = no result given. Only some compounds are listed: those with a hit (about 4.2% of all), similar ones and a draw of the others. The call rests on the fitted dose curve; in most records, active means well fitted curve in the direction sought with a large enough effect; inconclusive means small, poorly fitted or top-dose-only effect, or another doubt; inactive means no such curve, though single readings can be large; an effect the other way counts as inactive or inconclusive.
SMILES,PLK1 PBD inh,VDR inh,12-LOX inh,Sfp PPTase inh
Cc1cc(-c2ccccc2)c(C#N)c(=S)[nH]1,0,0,?,28.2µM
Cc1n[nH]c(=O)nc1N/N=C/c1ccc(O)c([N+](=O)[O-])c1,0,0,0,56µM
O=C(Nc1cccc(C(F)(F)F)c1)c1cccnc1N1CCN(CCO)CC1,0,0,0,0
CCOc1ccc(NC(=O)CN2C(=O)COc3ccc(S(=O)(=O)N4CCCC4)cc32)cc1,0,0,0,0
Cc1ccc(N2C(=O)CC(N3CCc4ccccc43)C2=O)cc1Cl (stereo not given),0,0,0,0
O=C(C1CCN(C2CC(=O)N(c3cccc(Cl)c3)C2=O)CC1)N1CCCCCC1 (stereo not given),0,0,0,0
Cc1cc(N2C(=O)C(O)=C(C(=O)c3cc4ccccc4o3)C2c2cccc(Br)c2)no1 (stereo not given),27µM,?,45µM,0
CCOC(=O)C1=C(C)Nc2ccccc2S1,?,?,?,50.1µM
O=c1oc2cc(O)ccc2cc1-c1nc2ccccc2o1,10.6µM,-,?,-
C=CCNS(=O)(=O)c1cc(S(=O)(=O)NCC=C)c(OC)cc1OC,?,0,0,0
COc1ccc2sc(SCCCS(=O)(=O)O)[n+](CCCS(=O)(=O)[O-])c2c1,0,?,0,4.5µM
CC(C)NC(=O)CN1CCCN(c2ncccc2C(F)(F)F)CC1,-,-,0,-
Cc1ccc(CNC(=O)C2CC(c3cc(C(F)(F)F)cc(C(F)(F)F)c3)=NO2)o1 (stereo not given),0,0,0,56µM
COc1cccc(C2C(C(=O)c3ccc(C)o3)=C(O)C(=O)N2c2cc(C)on2)c1 (stereo not given),0,?,50µM,0
CC1Cc2ccccc2N1C(=O)CSC1=NCCS1 (stereo not given),?,71µM,0,0
COC(=O)c1ccc(Sc2ccc(C)cc2)c(N)c1,27µM,0,?,50µM
N#CCCN(C(=O)COC(=O)c1ccc2c(=O)n3c(nc2c1)CCC3)c1ccccc1,?,?,0,0
CC(=O)C[C@@H](O)CC(=O)[C@H]1OC(=O)[C@@H](C)C/C=C\Cc2ccccc21,0,0,0,-
O=C(CCc1ccc(Oc2cc([N+](=O)[O-])cc([N+](=O)[O-])c2)cc1)N1CCCCCC1,0,?,0,18µM
Cc1cc(S(=O)(=O)Nc2cc3c(cc2C)n(C)c(=O)c(=O)n3C)ccc1F,-,0,0,-
CCCCCCCc1ccc(C(=O)CCC(=O)O)cc1,-,-,0,-
CCCCc1ccc(-c2csc(/C(C#N)=C/c3ccccc3)n2)cc1,-,-,0,-
CCc1cc(C(=O)Nc2sc(C)c(CC)c2C#N)no1,-,79µM,0,-
CSc1sc2ccccc2[n+]1CCCS(=O)(=O)[O-],?,35µM,?,18µM
COc1cc2nc(NCc3ccc(C)cc3)n3nc(-c4ccccc4)nc3c2cc1OC,-,0,0,-
SMILES,PLK1 PBD inh,VDR inh,12-LOX inh,Sfp PPTase inh
COc1ccc(/C=N/n2cnc3c([nH]c4ccc(Br)cc43)c2=O)cc1CN1CCOCC1,0,0,0,0
CCOC(=O)c1c(NC(=S)N2CCCCC2)sc2c1CCN(C(=O)OCC)C2,0,0,?,?
O=C1c2ccccc2C(Nc2ccc(S(=O)(=O)N3CCCCC3)cc2)N1Cc1ccco1 (stereo not given),0,?,0,40µM
CC(=O)NNC(=S)Nc1ccc(Br)cc1Cl,-,-,0,-
Cc1sc2ccccc2[n+]1CC(=O)c1ccccc1,21µM,28µM,-,?
CN(C)S(=O)(=O)c1ccc(NC(=S)NC(=O)c2ccc(Br)o2)cc1,-,-,?,56.2µM
O=C(CSc1ncn[nH]1)c1ccco1,30µM,0,0,?
Cc1ccc(N=Cc2sc(O)c3ccccc23)c(C)c1,0,0,?,22µM
Cn1c(-c2ccc(Br)o2)nc2cc(Br)ccc21,?,0,0,40µM
COc1ccccc1NC(=O)CSc1sc2c(O)cc(=O)[nH]c2c1C#N,?,0,0,40µM
Clc1ccc(N/N=C/c2cccc3ccccc23)cc1Cl,-,-,5µM,-
O=C(O)c1cc(-c2cccc3ccccc23)nc2ccccc12,0,0,0,0
CCN(Cc1ccccc1)c1ccc(/C=N/N=C(N)N)cc1,0,0,?,?
O=C(CSc1nnc2ccc3ccccc3n12)N1CCOCC1,0,0,0,0
CCOc1ccc(C(=O)c2ccc(O)c(O)c2O)cc1,-,?,-,50.1µM
CC1=NN(c2ccc(C(=O)O)cc2)C(=O)/C1=C\c1ccc(OC(=O)c2cccs2)cc1,0.75µM,?,?,?
CC1(C)CC(=O)C(C(C2=C(O)CC(C)(C)CC2=O)c2ccc([N+](=O)[O-])cc2)C(=O)C1 (stereo not given),0,?,0,17.8µM
CC1CCCC(NC(=O)CCC(=O)N2CCOc3ccccc32)C1C (stereo not given),15µM,?,0,0
Cc1cc(C)nc(NNC(=O)NC2CCCCC2)n1,27µM,?,0,0
CC(C)(C)OC(=O)N1CCOCCOCCNCCOCCOCC1,0,0,0,0
CCCCC1C(=O)N(C)CCN1C(=O)Cn1ncc(N(C)C)cc1=O (stereo not given),-,-,0,-
Cc1sc(/N=C/c2c[nH]c3ccccc23)c(C#N)c1C,-,-,20µM,-
O=C(CSc1n[nH]c(-c2ccccc2Br)n1)Nc1ccc2c(c1)OCO2,-,-,0,-
CCOC(=O)N1CCc2c(sc(NC(=O)CN3CCOCC3)c2C#N)C1,0,0,0,0
COc1ccc(/C=N/NC(=O)c2ccc(NC(=O)C3CCCCC3)cc2)cc1O,0,0,0,79.4µM
SMILES,PLK1 PBD inh,VDR inh,12-LOX inh,Sfp PPTase inh
CC(=O)N1CC(C)Sc2ccc(S(=O)(=O)NC3CCCCC3C)cc21 (stereo not given),29.9µM,0,0,0
Cc1ccc(C(=O)/C=C/c2ccc(-c3ccccc3[N+](=O)[O-])o2)cc1,0,0,0,0
COc1cc(C2C(C#N)=C(SC)NC3=C2C(=O)CCC3)ccc1O (stereo not given),0,0,0,0
CCCn1c(SCc2ccccc2)nc2c1c(=O)[nH]c(=O)n2C,?,?,0,0
CCOc1ccc(CCNC(=O)c2nnc(Cc3ccc(F)cc3)o2)cc1OCC,0,0,?,0
O=C(CC(Sc1ccc(Br)cc1)C(=O)O)c1ccc(Br)cc1 (stereo not given),-,-,-,35µM
O=C(/C=C/c1ccccc1)OCC(=O)N1CCCC1,0,0,0,-
O=C(Nc1ccccc1)c1c(F)cccc1F,0,0,0,0
CCOC(=O)CSc1nc2c(sc(=S)n2-c2ccc(CC)cc2)c(=O)[nH]1,0,0,?,0
CC[C@]1(c2cccc(C)c2)C(=O)N(C(=O)OC)N1C(=O)OC,12µM,?,0,0
CCOC(=O)/C=C/C(=O)OCC(=O)Nc1ccc(OC)c(Cl)c1,?,79µM,0,0
N#Cc1ccsc1NC(=O)c1cnccn1,0,0,0,50.1µM
Cc1ccc(-n2c(O)c(C=NC3CCS(=O)(=O)C3)c3ccccc3c2=O)cc1C (stereo not given),0,0,0,0
CC(=O)Oc1cc2oc(=O)c3c(c2cc1Cl)CCC3,5.97µM,0,0,0
CC(=O)Nc1ccc(OCC(=O)N2CCC(Cc3ccccc3)CC2)cc1,0,0,0,0
O=C(c1ccccc1)N1CCC(=O)N1c1ccccc1,0,0,0,0
CC(C)(C)c1ccc(/C([O-])=C(/C(=S)NCc2ccco2)[n+]2ccccc2)cc1,-,-,-,50.1µM
